# Shown are actives, neighbours in structure and some others; about 8.6% of the full set was active somewhere.
# MARV entry inh – Marburg virus entry inhibition; 18,000 compounds, 6.5% hits; AID 720532; Potency, µM (titrated, usually from 49.2 µM), for the others: at the highest dose activity change, negative = inhibition, hits mostly inhibitors; Marburg virus pseudotype entry/binding inhibition, cell-based
# Lassa entry – inhibitors of Lassa virus binding or entry into cells. Lassa virus pseudotyped entry inhibition, cell-based qHTS. Potency, µM (series often up to 49.2 µM), for the others: at the highest dose activity change, negative = inhibition, actives largely listed as inhibitors. 18,000 compounds, 4.1% hits. AID 720533
# * marks the source's active call; other numbers are inactive results; ? = inconclusive; . = no result shown; ! = not confirmed by another sample; [ ] = dose if it differs, or a comment. Calls follow the shape of the full dose curve; tested in HEK293 cells. % is scaled to controls: 0 for no effect and ±100 for the full control effect; potency is read from the fitted curve at half-maximal effect.
SMILES,MARV entry inh,Lassa entry
c1ccc2c(N3CCNCC3)cccc2c1,?,0%
CC(=O)c1ccc2c(c1)N(CCCN1CCC(CCO)CC1)c1ccccc1S2,11µM*,-30%[17.8 µM]
C[C@@H](C1[C@@H](O)CC2C3C=CC4C[C@@H](O)CC[C@]4(C)[C@H]3CC[C@@]21C)[C@@H]1CCCCN1 (some centres undefined),11µM*,6%
COc1ccc2c(c1)CO[C@H]([C@H](O)CO)[C@H]2C=Cc1ccccc1,-6%[8.59 µM],.
CSc1nnc(CNC(=O)c2c(-c3ccccc3)noc2C)n1-c1ccc(F)cc1,8%,-15%
COc1ccccc1C1CN(Cc2c(O)cccc2OC)Cc2ccccc2O1 (centres undefined),2%,-15%
CCC[C@@]1(CCc2ccccc2)CC(O)=C([C@H](CC)c2cccc(NS(=O)(=O)c3ccc(C(F)(F)F)cn3)c2)C(=O)O1,-28%,-3%
O=c1[nH]c2ccccc2n1C1CCN(CCCC(c2ccc(F)cc2)c2ccc(F)cc2)CC1,14µM*,25µM*!
C=CC[C@@](C(C)=O)(C(=O)OC)[C@@H](NC(=O)OC(C)(C)C)c1ccccc1,30%[8.59 µM],12%[8.59 µM]
C=CCNC(=O)N1C2=NC(C(=O)OC)=C(C(=O)OC)[C@@H]3N(C)c4ccccc4[C@]23C[C@H]1CO,-31%[8.59 µM],4%[8.59 µM]
C=C1CC/C=C(\C)CC[C@@H]2[C@@H]1CC2(C)C,7%,-2%
C=NCc1cc2c(OC[C@@H](O)CNC(C)(C)C)cccc2[nH]1,?,0%
CCCCC[C@H](O)C/C=C1/C(=O)C=C[C@@H]1C/C=C\CCCC(=O)O,12%,?
C[C@@H](COc1ccccc1)N(CCCl)Cc1ccccc1,-28%[17.8 µM],20%[17.8 µM]
O=C(c1ccc(Br)cc1)N1[C@H](COCc2ccccc2)C=CS1(=O)=O,26%,-8%
C[C@@H]1CCCN1[C@H]1C[S+](=O)([O-])N[C@H]1COCc1ccccc1,16%,.
Fc1ccc(N2CCN(Cc3ccc4c(c3)CN(Cc3cccn3-c3cccnc3)CCO4)CC2)cc1,?,-20%
Cc1ccc(NC(=O)c2ccoc2)cc1-c1ccc(C(=O)NCC2CC2)cc1,0%,?
COc1cccc(CCc2ccccc2OCC(CN(C)C)OC(=O)CCC(=O)O)c1 (centres undefined),11µM*,22µM*
CCOC(=O)[C@@H](C)N1[C@H](C)[C@H](c2ccccc2)Oc2cc(Br)ccc2S1(=O)=O,?,14µM*
C=CCN1[C@@H](CC(C)C)COc2c(Cl)cccc2S1(=O)=O,-9%,19%
CCC(=O)c1ccc2c(c1)N(CCCN(C)C)c1ccccc1S2,22µM*,32µM*
CC[C@@]1(O)C[C@H](O[C@H]2C[C@H](N(C)C)[C@H](O[C@H]3C[C@H](O)[C@H](O[C@H]4CCC(=O)[C@H](C)O4)[C@H](C)O3)[C@H](C)O2)c2c(cc3c(c2O)C(=O)c2c(O)cccc2C3=O)[C@H]1C(=O)OC,?,8.9µM*
COc1ccc(COC(=O)NN=C2C[C@@H](O)[C@@H](O)[C@@H]3[C@H]4C(=O)N(C[C@@H]5CCCO5)C(=O)[C@@H]4CC[C@H]23)cc1,?,0.6µM*
CC1(C)C(=O)C=C[C@@]2(C)C1CC(O)[C@]1(C)C2CC[C@@]2(C)C(c3ccoc3)OC(=O)C3O[C@]312 (some centres undefined),13µM*,?
SMILES,MARV entry inh,Lassa entry
COc1cc(C)c(Cc2cnc(N)nc2N)cc1OC,24%,-11%
COc1cc(CNCc2cc3ccc(F)cc3nc2N2CCOCC2)cc(OC)c1OC,-9%,-10%
Cc1cnc(C)c(-c2ccc(F)c3c2OC(CNC(=O)/C=C/c2cccs2)C3)n1 (centres undefined),-27%,?
CCN1C(=NCc2ccc(OC)cc2)NC(c2ccccc2)C(C(=O)OC)=C1C (centres undefined),-22%[8.59 µM],10%[8.59 µM]
CC(C)(C)N1C(=O)[C@@H]2[C@H]3[C@H](O)[C@H](O)CC(=NOCc4ccccc4)[C@H]3CC[C@H]2C1=O,-9%[8.59 µM],-3%[8.59 µM]
Cc1nc2sccn2c(=O)c1CCN1CCC(=C(c2ccc(F)cc2)c2ccc(F)cc2)CC1,?,35µM*
CCOC(=O)[C@]12C[C@]3(OC)CCN(C(=O)N[C@@H]1c1ccccc1)[C@@H]32,10%[8.59 µM],?
C[C@H]1C=CCC(=O)NCc2cccc(c2)CNC(=O)N[C@@H]1c1ccccc1,?,7%[8.59 µM]
Cc1cc2c(c(=O)n1Cc1ccccc1)[C@H]1O[C@](CCCCN3C(=O)c4ccccc4C3=O)(Cc3ccccc31)O2,15%[8.59 µM],3%[8.59 µM]
CN1C(CC(=O)c2ccccc2)CCCC1CC(O)c1ccccc1 (centres undefined),?,-25%
CNCCCCCCCCSc1nc(C(C)C)ccc1C(=O)c1cccs1,5.6µM*,?
CCc1nc2cc(C(=O)N3CCCN(C=O)CC3)cc(NC(=O)c3ccccc3OC)c2n1C,?,-3%
COc1ccc(-c2oc3cc(OC)c(OC(C)=O)c(OC)c3c(=O)c2OC)cc1OC(C)=O,1%,0.32µM*
CCC(=O)OC1(C)C(=O)C=C2C=C(/C=C/COC)OC=C2C1=O (centres undefined),-14%,0%
C=C[C@H]1C[C@H]2C=CCCOP(=O)(O2)O1,?,28%
CS(=O)(=O)CCN(CC#N)Cc1ccc(-c2ccc3ncnc(Nc4ccc(OCc5cccc(F)c5)c(Cl)c4)c3c2)o1,-10%,21%
C=C[C@@H]1C[C@H](C=C)OP(=O)(OCC(=C)C)O1 (some centres undefined),50%,33%
COc1ccc(C(=O)OC2C[C@H]3CC[C@@H](C2)N3C)cc1OC (some centres undefined),-20%[17.8 µM],9%[17.8 µM]
COC(=O)C1=C(C)N(CC#C[Si](C)(C)C)C(=O)N(C(C)=O)C1c1ccccc1 (centres undefined),-5%[8.59 µM],-12%[8.59 µM]
CCOc1ccc(-c2nc3ccc(-c4nc5ccc(N6CCN(C)CC6)cc5[nH]4)cc3[nH]2)cc1,10µM*,?
CC(C)=CCC12CC3[C@@H](O)C(C(=O)c4ccccc4)(C1=O)C(=O)C(CC=C(C)C)(C2=O)C3(C)C (some centres undefined),-26%[8.59 µM],.
CCCC[C@@H](C=O)NC(=O)[C@H](CC(C)C)NC(=O)OCc1ccccc1,?,20µM*
CCN1C(=O)[C@@H]2[C@H]3[C@H](O)[C@H](O)CC(=NOC[C@@H](O)COCc4ccco4)[C@@H]3CC[C@H]2C1=O,-22%[8.59 µM],1%[8.59 µM]
C[C@H](O)CON1C(=O)c2ccccc2C1=O,5%,-1%
COc1cc2c(C=O)c3c4c(cc(OC)c(OC)c4c2cc1OC)CCN3C,?,16µM*
C[C@H]1O[C@@H](O[C@H]2[C@@H](O)C[C@H](O[C@H]3[C@@H](O)C[C@H](O[C@H]4CC[C@@]5(C)[C@H](CC[C@@H]6[C@@H]5C[C@@H](O)[C@]5(C)[C@@H](C7=CC(=O)OC7)CC[C@]65O)C4)O[C@@H]3C)O[C@@H]2C)C[C@H](O)[C@@H]1O,?,4µM*
COC(=O)Nc1nc2ccc(Oc3ccc(NC(=O)Nc4cc(C(F)(F)F)ccc4F)cc3)cc2s1,?,6%
CC[C@@]1([C@@H]2O[C@@H]([C@H]3O[C@@](O)(CO)[C@H](C)C[C@@H]3C)C[C@@H]2C)CC[C@H]([C@]2(C)CC[C@]3(C[C@H](O)[C@@H](C)[C@@H]([C@@H](C)[C@@H](OC)C(C)C(=O)O)O3)O2)O1 (some centres undefined),0.28µM*,0.45µM*
CC[C@H](O)C(C[C@H](C)N(C)C)(c1ccccc1)c1ccccc1,18µM*,?

# Source: PubChem BioAssay
